# Only some compounds are listed: those with a hit (about 3.9% of all), similar ones and a draw of the others.
# Yeast superoxide = caloric restriction mimetics inhibiting age-related superoxide in yeast | S. cerevisiae aged cells, superoxide DHE fluorescence; stronger effect = lower value | superoxide response (% of plate mean), % at 10 µM | actives 0.18% (n = 330,000);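 active means superoxide response under a set limit, about three screen SD below normal, cut at about 65% in these data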;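 further: yeast aged for seven days with compound at 30 °C before DHE staining; 100% = average MFI of all compound-treated wells on the plate with controls excluded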
# AHR activator = activators of human aryl hydrocarbon receptor. P35869. AHR-responsive luciferase reporter cells, luminescence. activation, % at 5 µM. actives 2.5% (n = 320,000). AID 2796; in the data active means activation above about 47%;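 further: 0% = vehicle wells and 100% = reference agonist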
# PLCg1 inh = blocks human PLC-gamma1 enzyme activity; P19174; purified PLC-gamma1, fluorogenic substrate, fluorescence; inhibition, % at 12.2 µM; actives 0.84% (n = 370,000); in the data active means inhibition above about 9.5%
# HIF activator = HIF pathway transcriptional activation; U2OS HRE-luciferase reporter, luminescence; normalized: DMSO 0%, desferrioxamine 100%; activation, % at 7.5 µM (by protocol); actives 0.32% (n = 300,000); AID 1910;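 active means mean activation of at least 10% of the iron chelator positive control signal, with at least half of replicates also reaching 10%; inconclusive means mean and replicate majority disagree about reaching 10%; inactive means mean and most replicates under 10%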
# PLCb3 inh = blocks human PLC-beta3 enzyme activity; Purified PLC-beta3, fluorogenic substrate, fluorescence; inhibition, % at 12.2 µM; actives 0.18% (n = 370,000); in the data active means inhibition above about 11%;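 further: 0% = median of compound wells on plate and 100% = full blocker control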
# sPLA2-III inh = Blocks human group III sPLA2 activity; Q9NZ20; QFRET BODIPY PC-A2 liposome hydrolysis, fluorescence; inhibition, % at 12.2 µM; actives 0.56% (n = 370,000); AID 743126;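 active means inhibition above mean plus 3 SD of compounds lying within the high and low control bounds, cut at about 19% in these data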;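 further: 0% = median of test compound wells and 100% = no enzyme DMSO wells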
# * = called active by the depositor; i = inactive; u = inconclusive; x = not tested or not shown.
SMILES,Yeast superoxide,AHR activator,PLCg1 inh,HIF activator,PLCb3 inh,sPLA2-III inh
O=C(NCc1cccnc1)c1cc(Cl)ccc1[N+](=O)[O-],118.3,73.6*,-1.5,-0.1,-0.8,12.6
COc1ccc(-c2cc(C(=O)OCC(=O)N(C)C)c3ccccc3n2)cc1,104.3,7.3,i,1.2,i,-11.8
C#CCNC(=O)C[C@H]1C[C@@]2(C(=O)OC)C(=C[C@H](C(C)C)O[C@@H]2C2CC2)N(CCCCCCCC)C1=O,x,x,2.7,x,5.0,-0.6
COc1cccc(CC(=O)n2nc(N)c3cc4ccc(OC)cc4nc32)c1,109.9,41.9,-90.1,-0.7,-116.7,3.5
OCCCNc1c2ccccc2nc2ccccc12,105.0,11.3,-156.1,15.7*,-212.0,-2.8
Cc1[nH]n(-c2ccccc2)c(=O)c1/C=N/Nc1nncc(-c2ccccc2)n1,140.4,53.0*,-155.4,-0.2,-155.1,18.0
CCOc1ccc(NC(=O)CSc2nnc(Cn3cnc4ccccc43)n2C)cc1,100.0,3.7,0.2,19.8*,-1.8,-1.6
O=[N+]([O-])c1cccc(C(=Nc2cccc(Cl)c2)NO)c1,93.1,88.5*,-2.9,0.1,-0.1,-12.8
Cc1cc(OCC(=O)NCCCN2CCCC2=O)c2c(C)c(C)c(=O)oc2c1,87.6,0.8,-194.6,-0.3,-319.2,1.8
COc1cccc(CN(c2ccc3c(c2)CCC3)S(=O)(=O)c2ccc(-n3cnnn3)c(OC)c2)c1,102.4,0.7,2.9,0.0,2.8,-12.9
COc1ccccc1C(NC(C)=O)c1cc(Cl)c2cccnc2c1O (configuration not stated),98.2,1.8,-4.1,0.4,2.2,0.3
COC(=O)Cc1nnn2c1CC(OC)c1ccccc1-2 (configuration not stated),x,x,2.5,x,6.2,5.0
O=C(NCC(c1ccco1)N1CCN(c2ccccc2F)CC1)C(=O)NC1CCCCC1 (configuration not stated),109.1,2.1,9.5*,-0.5,2.0,2.2
CC(C)(C)c1ccc(S(=O)(=O)N2CCC(C(=O)NCC3COCCO3)CC2)cc1 (configuration not stated),x,x,-1.3,x,0.1,0.2
Cc1cc(NS(=O)(=O)c2ccc(NC(=O)CSc3nnc(-c4ccco4)n3-c3ccc(Cl)cc3)cc2)nc(C)n1,x,x,-2.1,x,-4.2,-32.0
COc1cc(CN2CCN(Cc3cccc(OC)c3OC)CC2)cc(OC)c1,107.7,5.3,0.7,0.4,-0.6,-2.6
Clc1ccc(N=c2ssnc2Cl)cc1,97.2,59.5*,-2.9,-1.2,-1.1,9.2
COc1ccccc1/C=C/C(=O)NC(=S)NCC1CCCO1 (configuration not stated),97.3,69.0*,-135.3,0.3,-192.8,-7.6
CCC(=O)NC(c1ccc(C)cc1)c1cc(Cl)c2cccnc2c1O (configuration not stated),140.0,12.2,x,x,x,x
CCOC(=O)CC(=O)CSc1nc(-c2ccc3c(c2)OCO3)cc(C(F)(F)F)c1C#N,97.3,60.3*,x,-0.4,x,x
COc1ccc(/C=N\NC(=O)c2cccc(F)c2)cc1COc1ccccc1,86.3,63.9*,-5.6,0.8,-9.9,-13.1
COc1ccc(OC)c2sc(NNC(=O)COc3ccccc3)nc12,101.5,79.0*,-3.8,-0.8,-11.2,18.2
COc1cccc(N2CC(O)=C(c3nc4ccccc4s3)C2=N)c1,105.8,57.4*,-66.5,0.3,-60.9,8.2
O=C(CSc1nc2ccccc2n1CCc1ccccc1)c1ccc(O)c(O)c1,x,x,4.2,x,-6.8,24.0*
N#CC1=C(N)Oc2c(ccc3ccccc23)C1c1ccsc1 (configuration not stated),125.2,59.5*,-96.3,3.2,-136.9,-2.4
SMILES,Yeast superoxide,AHR activator,PLCg1 inh,HIF activator,PLCb3 inh,sPLA2-III inh
O=S1(=O)c2ccc(Br)cc2OC[C@@H](Cc2ccccc2)N1Cc1cn(CCC2OCCCO2)nn1,x,x,-0.5,x,4.0,1.6
O=C(Nc1ccccc1)C(=O)Nc1cccnc1,114.0,-5.1,0.8,-0.2,-1.9,0.1
COc1cc(NC(=O)c2c(Cl)cnn2C)c(OC)cc1Cl,89.5,4.4,2.8,0.2,2.7,1.4
COC(=O)c1ccccc1S(=O)(=O)N(Cc1cc2cc3c(cc2[nH]c1=O)OCO3)C1CCCCC1,105.3,62.7*,x,-0.3,x,x
COc1cc(/C=C(/C(=O)c2cccs2)c2nc3ccccc3[nH]2)cc(OC)c1O,100.0,114.5*,-39.0,7.4,-50.5,-1.1
CCN(CC)c1ccc(-c2sc(Nc3ccccc3)n[n+]2-c2ccc(F)cc2)cc1,106.8,63.3*,-72.8,4.4,-104.4,7.0
COc1ccc(/C=N/NC(=O)c2cccnc2)cc1CSc1ccccn1,81.7,11.6,-5.1,1.3,-11.1,-6.4
COc1ccc(CCNc2nc(-c3ccncc3)cs2)cc1OC,90.3,66.4*,-9.3,0.3,-21.4,-1.9
O=C1c2ccccc2C(=O)c2c1ccc(C(=O)N1CCCCC1)c2NCCO,136.2,1.1,-1.9,-1.1,1.3,2.7
CCCC(=O)NC(c1ccc(Cl)cc1Cl)c1ccc2cccnc2c1O (configuration not stated),95.1,0.3,-28.4,74.2*,-19.6,26.4*
O=C(O)CCCNc1c(C(=O)Nc2ccc(Cl)cc2)cc([N+](=O)[O-])cc1[N+](=O)[O-],141.7,56.3*,7.1,0.0,6.8,-10.7
Cc1ccccc1N=Nc1c(N)[nH]n(-c2ccccc2)c1=O,x,x,3.0,x,3.1,9.3
CC(=O)CC[C@H]1CC[C@]2(CCCN(C(=O)c3ccccc3)C2)O1,x,x,2.6,x,6.8,7.8
Cc1ccc(Cl)c2sc(NC(=O)C3CC3)nc12,117.3,48.7*,2.1,-0.4,-3.1,11.0
O=C(Cc1ccccc1)Nc1nc2ccccc2[nH]1,86.8,5.9,-4.4,0.7,-5.8,7.1
O=c1oc2ccccc2cc1-c1cn2ccccc2n1,121.1,76.2*,-94.7,-2.4,-218.5,3.6
N/C(=N\OC(=O)c1ccc(F)cc1)c1ccc(Br)cc1,112.7,52.2*,-1.4,2.4,-6.4,1.6
Cc1c(/C(O)=C2/C(=O)C(=O)N(CCN3CCOCC3)C2c2ccccn2)cnn1-c1ccccc1 (configuration not stated),107.3,4.9,-7.2,-3.0,-12.9,-4.0
OC(c1ccc(F)c(F)c1)c1ncc(-c2ccc(F)cc2)[nH]1 (configuration not stated),x,x,3.3,x,0.3,-0.2
Cc1ccc(NC(=O)CSc2ccc(-c3ccccn3)nn2)cc1,139.4,6.0,0.0,3.7,-3.5,-1.5
CN(C)S(=O)(=O)c1ccc(NC(=O)Cc2ccc(S(=O)(=O)N3CCOCC3)s2)cc1,129.0,1.1,-3.3,-0.3,-4.6,-57.6
COc1ccc(C2N=C(c3ccccc3)NO2)cc1OC (configuration not stated),102.2,43.8,-5.4,2.1,-12.7,1.7
CCCc1cc(NCCCn2ccnc2)n2nc(C)c(-c3ccccc3)c2n1,113.3,62.6*,-107.0,0.0,-179.3,-15.9
CC(C)(C)C(=O)Nc1cccc(-c2nc3ccccc3[nH]2)c1,97.8,60.5*,-6.3,0.5,-4.4,2.9
O=C(N/N=C\c1cccs1)c1ccccc1-n1cccc1,87.2,43.8,1.6,0.4,-3.0,-8.2
